# Shown is part of a subset that was picked to be rich in hits.
# Vaccinia Venus: vaccinia inhibition (Venus reporter); Vaccinia virus Venus reporter expression, fluorescence; Potency, µM (titrated, usually from 36.5 µM), without a hit: at the top dose activity change, negative = inhibition, actives largely listed as inhibitors; 330,000 tested, 0.46% active; AID 720580; calls by dose curve; tested in A549 cells; also: potency is read from the fitted curve at half-maximal effect; % is scaled to controls: 0 for no effect and ±100 for the full control effect; nearly all actives have a fitted effect of over 30% in size
# Vaccinia mCherry: inhibitors of vaccinia virus infection (mCherry reporter signal); Vaccinia virus mCherry reporter infection, fluorescence; Potency, µM (titrated, usually from 36.5 µM), for the others: at the highest dose activity change, negative = inhibition, actives largely listed as inhibitors; 310,000 tested, 0.63% active; AID 720579; calls by dose curve; tested in A549 cells; also: potency is read from the fitted curve at half-maximal effect; % is scaled to controls: 0 for no effect and ±100 for the full control effect; nearly all actives have a fitted effect of over 35% in size
# Shiga toxin inh: Shiga toxin inhibition | Vero cells, Shiga toxin protein synthesis inhibition reporter | inhibition, % at 38.7 µM | 290,000 tested, 9.2% active | AID 2315; in the data active = inhibition mostly above about 28%, no sharp cut-off; inactive = mostly below about 43%; also: 0% is about no effect
# Marburg entry inh: Marburg virus entry inhibition; Potency, µM (highest dose often 37.8 µM), for the others: at the highest dose activity change, negative = inhibition, usual class: inhibitors; Marburg virus pseudotyped entry inhibition, cell reporter; 300,000 tested, 1.8% active; calls by dose curve; tested in HEK293 cells; also: potency is read from the fitted curve at half-maximal effect; % is scaled to controls: 0 for no effect and ±100 for the full control effect
# LASV entry inh: inhibitors of Lassa virus binding or cell entry. 300,000 tested, 1.2% active. AID 540256. Potency, µM (doses to about 37.9 µM), for inactives: at the highest dose activity change, negative = inhibition, actives largely listed as inhibitors. Lassa virus pseudotype entry inhibition, cell reporter; calls by dose curve; tested in HEK293 cells; also: potency is read from the fitted curve at half-maximal effect; % is scaled to controls: 0 for no effect and ±100 for the full control effect; nearly all actives have a fitted effect of over 50% in size
# Cycloheximide cs: counter-screen for Shiga toxin inhibitors: cycloheximide protein synthesis inhibition; cell reporter, cycloheximide protein synthesis inhibition counterscreen; 300,000 tested, 12% active; max response, %; in the data active = max response mostly above about 13%, no sharp cut-off; inactive = mostly below about 14%; also: read at 38.3 µM for the half of the compounds with a filed dose; 0% is about no effect
# Numbers without * were called inactive; i = inactive; u = inconclusive; x = not tested or not shown; [ ] = remark or other dose.
SMILES,Vaccinia Venus,Vaccinia mCherry,Shiga toxin inh,Marburg entry inh,LASV entry inh,Cycloheximide cs
O=C(Nc1ccncc1)Nc1ccc(Br)cc1Cl,-11.5%,-1.1%,-2.6,u,4.4%[46.1 µM],12.2
Cn1c(=O)c2c(nc(N/N=C/c3ccc(OC(=O)c4ccco4)cc3)n2Cc2ccccc2)n(C)c1=O,-3.2%,-2.1%,6.0,u,10µM*,-5.1
COCC(=O)Nc1cc(C(=O)N2CCC(c3ccccc3)CC2)cc2nc(-c3ccccc3)n(C)c12,-1.9%,i,x,x,x,x
COC(=O)c1cc(NC(=O)C2COc3ccccc3O2)ccc1Cl (stereo not given),x,x,53.3*,u,-13.4%,20.5*
CCOC(=O)C1CCN(C(=O)CN2c3ccc(C(C)C)cc3-c3ccccc3S2(=O)=O)CC1,-12.6%,3.3%,x,5.0%[46.1 µM],-13.5%[46.1 µM],x
Cc1ccccc1SC1CCN(C(=O)C2CCC(=O)N(C3CC3)C2)CC1 (stereo not given),x,x,7.4,x,x,2.9
O=[N+]([O-])c1ccc(-c2nc(=S)c3c(o2)CCCC3)cc1,-7.6%,i,15.9,u,14.8%,12.4*
Cc1cccc(-c2nc3c4ccccc4nc(NCc4ccccc4Cl)n3n2)c1,-7.8%,i,x,10.8%[46.1 µM],x,x
O=[N+]([O-])c1ccc(OCn2cncn2)cc1,-2.1%,i,x,x,x,x
C=CCC[C@@H](Cc1ccc(F)cc1)C(=O)OC[C@@H](Cc1c[nH]c2ccccc12)NC(=O)[C@H](CC=C)CC(=O)N(CCO)Cc1ccccc1,14.1µM*,u,x,x,x,x
O=C(Nc1ccc(F)cc1)Nc1nnc(SCC(=O)N2CCCCC2)s1,-4.9%[7.34 µM],-3.2%[7.34 µM],x,x,20.3%[46.1 µM],x
Oc1oc(-c2ccco2)nc1C=Nc1cccc(Cl)c1,x,x,48.2,-2.9%,3.7%,26.7
Cn1cccc1CC(=O)N/N=C/c1ccc(C(C)(C)C)cc1,-15.2%[7.34 µM],-16.2%[7.34 µM],54.2*,u,-24.1%,22.3*
O=C(Oc1ccc(C(=S)N2CCOCC2)cc1)c1cccc(Cl)c1,-13.6%,i,5.7,15.7%,-24.4%,-1.0
O=C(NCc1ccccc1F)c1ccc2c(c1)OCCO2,-3.7%,-13.0%,x,15.6%,-13.5%,22.8*
COc1cc(/C=C/c2ccc3c(Br)cc(Br)c(O)c3n2)ccc1O,x,x,-5.0,x,x,-2.2
Cc1sc(NC(=O)CCl)c(C(=O)c2ccccc2)c1C,x,x,-7.5,2.4%,u,11.7*
Nc1ccc(N(c2ccccc2)c2ccc(N)cc2)cc1,28.2µM*,u,-13.6,u,-17.2%,-3.8
COc1cc(=O)n2c(c1C(=O)NCc1nonc1C)CCN(C(=O)c1cccc(C)c1C)CC2,0.0%,i,x,x,x,x
Cc1ccc(C(=O)Nc2nnc(C)s2)o1,-7.2%,i,-3.4,20.3%,19.5%,9.9
O=C(OCC(=O)N1CCc2ccccc21)c1ccccc1F,2.7%,-13.5%,112.6*,23.8%[46.1 µM],11.0%[46.1 µM],45.3*
Cc1cccc(C(=O)Nc2sc3c(c2C(=O)O)CCCC3)c1,u,u,92.9*,2µM*,u,46.8*
C/C(Cc1ccccc1)=N\NC(=O)CNC(=O)c1cccc(F)c1,-4.7%,i,-2.5,u,15.6%[46.1 µM],-1.4
Cc1ccc(NC(=O)CSc2nc(=O)n(CCN3CCOCC3)c3c2CCCC3)cc1,-2.7%,i,x,2.5%,9.9%,x
Cc1ccc(C(=O)NCc2ccc(N(C)C)cc2)cc1NC(=O)c1nsc2ccccc12,-15.6%,-13.8%,x,x,5.01µM*,x
SMILES,Vaccinia Venus,Vaccinia mCherry,Shiga toxin inh,Marburg entry inh,LASV entry inh,Cycloheximide cs
C=C(C)CN(CC)C(=O)CCc1nnc(CCc2c[nH]c3ccccc23)o1,-8.7%,-20.6%,-7.3,-27.8%[46.1 µM],u,-0.5
COc1cccc2cc(C(=O)NCc3ccc(C)cc3)c(=O)oc12,-17.6%,-0.8%,1.9,-8.4%[46.1 µM],-0.6%[46.1 µM],11.5
Cn1c2ccccc2c2cnn(CC(=O)N3CCCCC3)c(=O)c21,x,x,29.9,x,x,17.3*
COCCCNC(=O)c1ccc(NS(C)(=O)=O)cc1,-9.1%,x,-3.5,10.1%,u,10.2
Cc1c(CCOC(=O)c2ccc(N3CCOCC3)c([N+](=O)[O-])c2)sc[n+]1CC#N,-26.2%,u,13.5,u,13µM*,14.6
Clc1nc(-c2ccccc2)cc(-c2ccccc2)n1,-0.5%,-9.9%,16.6,u,-12.4%,17.2*
CCOC(=O)c1ccc(Nc2nc(=O)c3cccnc3s2)cc1,1.5%,10µM*,22.3,2.06µM*,-83.1%[14.3 µM],21.8*
CCc1ccc(C(=O)NNc2cc(Cl)cc(Cl)c2)cc1,-0.7%,u,9.2,u,u,9.7
c1ccc(OCc2nc(-c3ccccc3)no2)cc1,-4.6%,-10.7%,100.1*,15.0%,u,58.1*
Nc1ccc2c(c1)nnn2-c1ccccc1,-19.0%,i,59.3,u,u,32.0*
CCC(NC(=O)CCc1c(C)c2cc3c4c(oc3cc2oc1=O)CCCC4)C(=O)O (stereo not given),x,x,32.6,x,x,7.7
O=C(Nc1cccc(-c2cn3cccnc3n2)c1)c1ccco1,x,x,29.3,-0.6%,1.2%,24.2*
CC(C)C(NS(=O)(=O)c1cccc2cccnc12)C(=O)Nc1ccc(OC(F)(F)F)cc1 (stereo not given),4.3%,1.8%,x,x,11.4%[46.1 µM],x
OC(Cn1cncn1)(c1ccc(F)cc1)c1ccc(Cl)cc1 (stereo not given),x,x,-3.6,x,x,0.6
Cc1ccc(-c2nc3cccnc3s2)cc1NS(=O)(=O)c1cccs1,-11.3%,-2.5%,38.3*,x,x,19.4*
C=CC[n+]1c(-c2ccccc2)csc1NC(C)(C)C,4.3%,u,-6.1,u,1.5%[46.1 µM],-1.8
C=CCOC(=O)N[C@H](c1ccc2ccccc2c1)[C@H](C)C=CCC(=O)OC,x,x,x,-4.3%[14.2 µM],u,x
Cc1nc2sccn2c1CN1Cc2ccccc2OC(c2ccccc2F)C1 (stereo not given),-0.1%,-6.4%,x,x,x,x
Nc1nc(-c2ccccc2)cc(-c2ccccc2O)n1,11.2µM*,u,15.9,-25.6%,-1.3%,9.2
CC(C)(C)c1ccc(C(=O)Nc2ccc(C=C(C#N)C#N)cc2)cc1,-17.8%,-14.7%,153.6*,-8.5%,u,72.0*
CCOc1cc(/C=N/Nc2nnc(C)n2N)ccc1OC(C)=O,u,28.2µM*,0.8,u,u,16.9
CC1(C)Cc2c(c(N3CCOCC3)nc3sc4c(NCc5ccccc5)nnnc4c23)CS1,x,x,-17.2,-10.8%,u,-3.6
COc1cccc(C2=CC(c3cccc(OC)c3OC)n3nnnc3N2)c1 (stereo not given),u,-6.6%[1.46 µM],41.1*,u,u,29.6*
C=CCOc1ccc(/C(O)=C2\C(=O)C(=O)N(CCN(C)C)C2c2cccs2)cc1 (stereo not given),-3.1%,i,61.6*,6.5%[46.1 µM],9.5%,40.2
CC(=Nc1ccc(C)c(C)c1)C1=C(O)CCC1=O,-15.8%,x,140.3*,u,0.3%,61.4*
COC(=O)CC1C(=O)NCCN1C(=O)CN1Cc2ccccc2OC(c2ccccc2)C1 (stereo not given),-7.3%,-8.7%,x,x,x,x
COc1ccccc1C1CN(CC(=O)NCC2OCCc3ccccc32)Cc2ccccc2O1 (stereo not given),-3.9%,-14.4%,x,x,x,x

# High-throughput results: PubChem BioAssay, National Center for Advancing Translational Sciences (NCATS)
